High-throughput results from PubChem BioAssay.
Sampled rows, rich in hits. Any-hit rate of the full collection: about 1.6%.
PABP1 MLLE inh: blocks PAM2 peptide binding to the PABP1 MLLE domain; GST-MLLE / FITC-PAM2 fluorescence polarization; P11940; inhibition, % at 20 µM; 0.36% of 360,000 active; in the data active = inhibition above about 35%, passing the limit was not always enough;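 note: plate controls were DMSO wells with GST-MLLE for no effect and wells lacking GST-MLLE protein for full effect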
Target sequence (P11940 whole entry, looked up, the tested form may be a part): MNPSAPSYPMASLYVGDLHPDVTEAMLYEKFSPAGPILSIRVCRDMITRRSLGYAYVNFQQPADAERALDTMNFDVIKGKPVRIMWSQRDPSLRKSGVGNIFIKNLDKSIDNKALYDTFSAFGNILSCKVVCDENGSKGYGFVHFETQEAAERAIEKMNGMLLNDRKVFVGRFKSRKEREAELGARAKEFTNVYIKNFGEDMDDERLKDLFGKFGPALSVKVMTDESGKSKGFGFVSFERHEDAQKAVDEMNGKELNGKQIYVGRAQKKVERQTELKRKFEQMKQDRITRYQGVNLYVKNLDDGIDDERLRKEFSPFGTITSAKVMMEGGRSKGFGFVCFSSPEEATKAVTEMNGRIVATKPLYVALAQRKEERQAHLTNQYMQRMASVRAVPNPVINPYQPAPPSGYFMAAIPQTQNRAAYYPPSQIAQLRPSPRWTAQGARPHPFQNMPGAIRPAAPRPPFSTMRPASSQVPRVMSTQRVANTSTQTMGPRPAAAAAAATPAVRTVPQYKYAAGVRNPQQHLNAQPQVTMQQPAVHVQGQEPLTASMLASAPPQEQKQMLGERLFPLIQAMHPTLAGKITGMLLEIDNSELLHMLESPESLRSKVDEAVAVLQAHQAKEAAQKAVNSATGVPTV
eIF4E-4G inh: inhibitors of eIF4E and eIF4G interaction in translation initiation; inhibition, % at 21.7 µM; P63073+Q04637; 0.37% of 220,000 active; TR-FRET eIF4E-eIF4GI(517-606) binding, 2 h; AID 782;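 active = inhibition above about 30%, limit read from the data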;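 note: 0% = full FRET control wells and 100% = background wells lacking eIF4GI fragment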
PERK inh: human PERK inhibition, primary cell-based screen. inhibition, % at 5.6 µM. AID 1416. CHO PERK-DD fusion, SEAP luminescence translation reporter. 0.17% of 220,000 active. Q9NZJ5;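 active = inhibition above the mean inhibition of all tested compounds plus 3 SD, set separately per screening campaign, cut at about 2.9% in these data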;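 note: PERK kinase domain activated by AP20187 dimerizer at 100 nM; 0% = DMSO with dimerizer and 100% = rapamycin at 8.4 µM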
eIF4H FP inh: inhibitors of RNA binding by human eIF4H. eIF4H fluorescence polarization binding assay. inhibition, % at 35 µM. 0.94% of 290,000 active;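 note: calls also rest on retests at 20 µM and on dose response follow-up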
PABP polyA inh: PABP-poly(A) binding inhibition; P11940; PABP-poly(A) RNA binding, fluorescence polarization; inhibition, % at 35 µM; 1% of 290,000 active; AID 2014;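 note: calls also rest on retests at 20 µM and on dose response follow-up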
Starred values were filed as active, the others as inactive; i = inactive; u = inconclusive; x = no result given; + = active, no number; ! = not active in a repeat; [ ] = remark or other dose. Unless noted, the rule behind the calls is not given here.

SMILES	PABP1 MLLE inh	eIF4E-4G inh	PERK inh	eIF4H FP inh	PABP polyA inh
COc1ccc2cc3c(N)c(C(=O)NCc4ccco4)sc3nc2c1	-12	1	0	u	-2
c1ccc2[nH]cnc2c1	-1	x	x	x	x
COc1ccc(-c2cc(-c3ccco3)[nH]c(=O)c2C#N)cc1	7	0	1	74*	57*
COc1cccc(NC(=O)Nc2ccc(C(C)(C)C)cc2)c1	0	66*	0	3	3
Nc1nnc(N2CCCCC2)s1	-7	4	2	2	-5
COc1ccc(-c2csc(NC(=O)c3ccco3)n2)cc1	-7	5	0	12	0
Cc1ccc(S(=O)(=O)NC2=C(N3CCN(c4ccccc4F)CC3)C(=O)c3ccccc3C2=O)cc1	38*!	-8	0	10	39
N#C/C(=C\c1ccc(Sc2ccc(Cl)cc2)o1)c1nc2ccccc2[nH]1	-45	-1	-1	58*	100*
CN(C)c1ccc(C2Nc3cccc4cccc(c34)N2)cc1	-42	x	x	7	2
COc1ccc(NC(=O)C2CCC(C)(C(=O)O)C2(C)C)cc1 (stereo not drawn)	-5	-2	2	8	4
CCOC(=O)c1ccccc1NC(=O)Cc1ccc(OC)c(S(=O)(=O)N2CCOCC2)c1	-2	x	x	x	x
Cc1cc(C(=O)OCC(=O)N2CC(=O)Nc3ccccc32)c(C)n1-c1ccccc1	4	5	-1	3.7*	68*
Cc1cc2ccccc2n1CCNC(=O)C(C)(C)C	18	1	x	8	4
Cc1cnc(CNC(=O)CC2C(=O)NCCN2Cc2cccc(F)c2F)cn1 (stereo not drawn)	21	x	x	81*	53*
CCCCNC(=O)C1(C)CCCCN1C(=O)c1cncc(Br)c1 (stereo not drawn)	-1	x	x	x	x
Cc1ccc(NC(=O)COc2ccc(/C=C3/SC(=Nc4ccccc4)N(Cc4cccnc4)C3=O)cc2)cc1	-18	4	-1	58*	79*
COc1ccc(N2CC(C(=O)N[C@H](C(=O)NC3CCCCC3)C(C)C)CC2=O)cc1 (stereo partly drawn)	-8	x	x	x	x
CCOC(=O)C1=C(Nc2ccccc2)OCC1=O	16	2	1	2	0
CCc1nnc(NC(=O)c2cc(-c3ccccn3)nc3ccccc23)s1	-1	2	0	-15	-4
CCN1C(N(C)CCc2cccs2)=N[C@@H](c2ccccc2)C(C(=O)OC)=C1C	-101	x	x	0	54*
Cc1ccc(CCNC(=O)c2nnc(CS(=O)(=O)c3ccccc3)o2)cc1	-4	x	x	5	-9
O=C(NCC1CCCO1)c1cc(-c2ccncc2)nc2ccccc12 (stereo not drawn)	12	x	x	x	x
O=[N+]([O-])c1ccc(Cl)c(C2Nc3cccc4cccc(c34)N2)c1	22	-10	-2	97*	60*
CCS(=O)(=O)N1CCC(C(=O)Nc2ccc(C(C)=O)cc2)CC1	-15	x	x	4	-3
COc1ccccc1C1c2[nH]c3ccccc3c2CCN1Cc1ccc(NC(C)=O)s1 (stereo not drawn)	7	89*	-2	1	1
SMILES	PABP1 MLLE inh	eIF4E-4G inh	PERK inh	eIF4H FP inh	PABP polyA inh
CCN(CC)CCCN1C(=O)C(=O)/C(=C(/O)c2ccc3c(c2)OCO3)C1c1ccccn1 (stereo not drawn)	x	x	1	x	x
CC1=C(C(=O)O)N2C(=O)C(NC(=O)c3ccn(C)n3)C2SC1 (stereo not drawn)	49*	0	1	0	-5
O=C(O)[C@@H](c1ccccc1)N1Cc2ccccc2C1=O	-10	90*	0	2	7
CCn1c(O)c(N=NC(=O)CNc2cccc(C)c2)c2ccccc21	5	-4	0	-6	6
O=C(Nc1ccc(Cl)c(S(=O)(=O)N2CCOCC2)c1)c1cc(-c2ccccn2)nc2ccccc12	-4	3	0	5	-6
CC(=O)Nc1ccc(-c2ccccc2)s1	-139	4	1	69	46*
CCc1ccc(N(CC(=O)N2CCOCC2)S(C)(=O)=O)cc1	-3	x	x	3	11
CCn1c(SCC(=O)N2CCC(C)CC2)nc2c1c(=O)n(C)c(=O)n2C	1	x	x	2	6
O=[N+]([O-])c1cccc(S(=O)(=O)Nc2nc3ccccc3nc2Nc2cccc(S(=O)(=O)N3CCCCC3)c2)c1	4	9	1	17	1
CC(C)(C)NC(=O)CN(C(=O)CCN1CCCc2ccccc21)C(C)(C)C	54*	-6	-2	-16	-7
Cc1ccnc(NC(=O)c2ccc(NS(=O)(=O)/C=C/c3ccccc3)cc2)c1	-5	x	x	x	x
CC(=O)Nc1ccc(N(C(=O)c2ccccn2)C(C(=O)NC2CCCCC2)c2ccc(F)cc2)cc1 (stereo not drawn)	2	x	x	0	2
Cn1c(=O)cc(C(=O)N/N=C/c2ccc(Cl)cc2)[nH]c1=O	6	1	2.9*	3	-2
CCc1ccc(N=C2NC(=O)/C(=C/c3cc(Br)c(OCC(=O)O)c(OC)c3)S2)cc1	-16	x	x	81*	37
COc1cccc(-c2cc(C(=O)NC3CC3)c3ccccc3n2)c1	-4	x	x	2	-8
N#C/C(=C\c1cccnc1)C(=O)Nc1ccccc1[N+](=O)[O-]	-22	x	x	66*	55*
CC1=NNC(=O)C1CC(=O)N/N=C/C(C)=C/c1ccccc1 (stereo not drawn)	-4	-2	1	73	+
Fc1ccc(F)c(C2=NNC(=NCC3CCCO3)SC2)c1 (stereo not drawn)	64*	0	0	-13	1
Cc1cc(C)cc(CC(=O)N2CCC2(C)C(=O)NS(=O)(=O)c2cccc(F)c2)c1 (stereo not drawn)	4	x	x	x	x
S=c1nc(-c2sccc2OCc2ccc(Cl)cc2Cl)[nH][nH]1	37*	0	-1	9	34
C/C=C(/C)C(=O)Nc1cccc(C2=NOC3(C2)C[C@@H](C(N)=O)N(C(=O)[C@H]2CCC(=O)N2)C3)c1 (stereo partly drawn)	0	-6	x	-3	6
Cc1ccc(OCC(=O)N2CCN(C(=O)c3cccs3)CC2)cc1	3	-2	0	+	67*
COc1ccc(OCc2nc(-c3ccc(F)c(F)c3)cs2)cc1	1	-1	3.3*	-2	3
CSc1nc2ccc(NC(=O)NC(=O)c3c(F)cccc3F)cc2s1	6	4	0	-6	-5
O=C(CSc1ccsc1[N+](=O)[O-])Nc1cccc(F)c1	-1	50*	1	74	-4
Cn1nc2c(c1C(=O)O)CCCC2	-3	4	1	102*	13*
CC(=O)C1=C(C)NC(SCC(N)=O)=C(C#N)C1CC(C)C (stereo not drawn)	12	-4	2	14	2
O=C(NNC(=O)c1ccc(-c2ccccc2)cc1)Nc1ccccc1F	-10	x	x	-9	-5
